HT1080-NT tox = kills 2HG-producing HT-1080-NT fibrosarcoma cells. HT-1080-NT fibrosarcoma viability, CellTiter-Glo ATP luminescence, 48 h. Potency, µM (highest dose often 46.1 µM), without a hit: at the top dose activity, negative = less viability, actives largely listed as cytotoxic. 360,000 compounds, 1.6% hits;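 also: NT is the 2HG producing partner of a matched IDH1 knockdown line; 0% = DMSO-treated cells and -100% = media-only wells without cells; nearly all actives have a fitted effect of over 55% in size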
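Read-out is CellTiter-Glo luminescence after 10 minutes at room temperature, following 48 hours' compound treatment of HT-1080-NT cells (750 cells/well, RPMI, 5% FBS, 37 degrees C).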
TGFb SMAD3 inh = blocks TGF-b signaling | 410,000 compounds, 1.2% hits | Potency, µM (highest dose often 46.1 µM), for inactives: at the top dose activity, negative = inhibition, usual class: inhibitors | HepG2 CAGA-GFP TGF-b/SMAD3 reporter, GFP fluorescence, 18 h; TGF-beta stimulated, 500 pg/mL final; also: % is scaled to controls: 0 for no effect and ±100 for the full control effect; nearly all actives have a fitted effect of over 65% in size
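HEPG2 CAGA-GFP reporter cells (1000/well, DMEM with 1% FBS) received compounds, then recombinant TGF-beta at 500 pg/mL final for 18 hours at 37 degrees C. Per-cell GFP summed per well was normalised to unstimulated and stimulated DMSO controls before curve fitting.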
HepG2 tox = counter-screen for TGF-b inhibitors: cytotoxicity in HepG2 cells; HepG2 CAGA-GFP viability, ATP luminescence, 18 h; Potency, µM (titrated, usually from 46.1 µM), for the others: at the highest dose activity change, negative = cytotoxicity, actives largely listed as cytotoxic; 410,000 compounds, 0.76% hits
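HepG2 CAGA-GFP cells (1000/well, DMEM with 1% FBS) received compound, then TGF-beta at 500 pg/mL final, and were incubated 18 hours at 37 degrees C. Viability was read by CellTiter-Glo luminescence. Media-only wells were set as complete cell-killing and DMSO as no toxicity.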
DT40 TDP1 CPT = DT40-hTDP1 cell growth loss with CPT; 420,000 compounds, 12% hits; Potency, µM (top dose mostly 46.2 µM), for the others: at the top dose activity change, negative = growth inhibition, usual class: inhibitors; chicken DT40 Tdp1-/-;hTDP1 cells + 20 nM CPT, ATP luminescence, 48 h; also: % is scaled to controls: 0 for no effect and ±100 for the full control effect; nearly all actives have a fitted effect of over 55% in size
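Cell growth measured by CellTiter-Glo luminescence after a minimum 48 h, 37 C compound exposure with 20 nM CPT in Tdp1-knockout DT40 cells stably expressing hTDP1, seeded 400/well; qHTS titration format.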
DT40 TDP1 no CPT = qHTS for Inhibitors of human tyrosyl-DNA phosphodiesterase 1 (TDP1): qHTS in cells in absence of CPT; 420,000 compounds, 15% hits; DT40 Tdp1-/- hTDP1 cells, no CPT, ATP luminescence, 48 h; Potency, µM (top dose mostly 46.2 µM), inactives show top-dose activity change, negative = growth inhibition, usual class: inhibitors; also: % is scaled to controls: 0 for no effect and ±100 for the full control effect; nearly all actives have a fitted effect of over 55% in size
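Compound effects on proliferation are scored in DT40 Tdp1-/-;hTDP1 cells in the absence of CPT. ATP levels (CellTiter-Glo luminescence) are recorded after a ≥48 hr, 37 °C incubation.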
HT1080 IDH1KD tx = kills HT-1080 cells with IDH1 knockdown; Potency, µM (top dose mostly 46.1 µM), inactives show at the highest dose activity, negative = toxicity, actives largely listed as cytotoxic; 360,000 compounds, 2% hits; AID 686971; HT-1080 IDH1 knockdown viability, ATP luminescence, 48 h;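 also: 0% = DMSO wells and -100% = cell-free medium wells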
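Knockdown cells (IDH1KD HT-1080) received compounds 2 h after plating at 750 cells/well and were kept 48 h at 37 °C in 5% FBS RPMI. A CellTiter-Glo luminescence read gave % activity for curve fitting.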
Active calls of the source: *; ? = inconclusive; / = not tested or not shown; [ ] = another dose, or the depositor's remark. Compounds with a hit are over-represented: about 17% of the library has one in this group of screens. Calls follow the shape of the dose curve; as a rule, active = well fitted curve in the direction sought with a large enough effect; inconclusive = small, poorly fitted or top-dose-only effect, or another doubt; inactive = no such curve, though single readings can be large; an effect the other way counts as inactive or inconclusive. Potency is read from the fitted curve at half-maximal effect.

SMILES	HT1080-NT tox	TGFb SMAD3 inh	HepG2 tox	DT40 TDP1 CPT	DT40 TDP1 no CPT	HT1080 IDH1KD tx
COc1ccc2sc3cccc(NCCN(C)C)c3c(=O)c2c1	16µM*	?	3%	13µM*	10µM*	16µM*
CCOC(=O)c1c(-c2ccccc2)oc2cc(Br)c(OCc3ccccc3)cc12	/	0%	-17%	-17%	-4%	/
COC(=O)c1ccc(NC(=O)N2CCN(Cc3cc(=O)n4nc(-c5ccc(C)cc5)sc4n3)CC2)cc1	/	18%	-2%	-1%	-10%	/
CN(C)c1ccc(/C=C/c2nc3ccccc3s2)cc1Cl	/	?	-34%	5µM*	2.8µM*	/
CN(C)CCNc1ccc(CO)c2sc3ccc(O)cc3c(=O)c12	?	14µM*	-24%	0.026µM*	0.15µM*	16µM*
CSCCC(NC(=O)c1ccco1)C(=O)NCC(C)(C)N1CCOCC1 (stereo not drawn)	-4%	-3%	-3%	-1%	-3%	0%
CC(C)Oc1cc(NC(=O)CS(=O)CC(=O)N(C)C)c(Cl)cc1Cl (stereo not drawn)	8%	-3%	-6%	-1%	-12%	8%
Cc1ccc2nsnc2c1NC(=O)CCl	?	-1%	-83%	?	21µM*	?
C#CCOc1ccc(/C=C2/C(=O)ON=C2C)cc1Br	-4%	0%	3%	23µM*	26µM*	2%
O=C(C1CCC(C(=O)N2CCc3ccccc32)CC1)N1CCc2ccccc21 (stereo not drawn)	19%	5%	0%	-10%	?	0%[9.24 µM]
Cc1cccnc1Nc1nc(-c2ccccn2)cs1	1.3µM*	?	-10%	0.13µM*	0.15µM*	1µM*
COc1cccc(CNC(=O)C2CCCN(c3nc4ccccc4n4cccc34)C2)c1 (stereo not drawn)	/	0%	-1%	?	15µM*	/
CSc1ccc(/C=C(/NC(=O)c2ccccc2)C(=O)NCCN2CCOCC2)cc1	3%	13%	6%	-5%	-6%	9%
COC(=O)C1=CN(c2cccc(OCc3ccccc3)c2)C(N)=C(C#N)C1c1cccc(F)c1 (stereo not drawn)	-2%	/	/	13µM*	23µM*	0%
COc1ccc(-c2nc3cnc(N4CCNCC4)nc3n(-c3ccc(OC)cc3)c2=O)cc1	/	/	/	18µM*	?	/
O=C(c1ccccn1)N1N=C2/C(=C/c3ccc(F)cc3)CCCC2C1c1ccc(F)cc1 (stereo not drawn)	-20%	-1%	3%	?	?	-26%
COc1ccc(CN2C[C@@H](CO)O[C@@H](n3cnc4c(NCc5ccc(F)cc5)ncnc43)C2)cc1	-3%	-2%	-14%	?	?	-19%
Cc1nn(C(C)C(=O)NCc2ccccc2F)c(=O)c2nn(-c3ccccc3)c(C)c12 (stereo not drawn)	-1%	-16%	-1%	-5%	9%	1%
NC(=O)CC(NC(=O)Cc1cccc2ccccc12)c1ccc(NC2CC3CCC2C3)c([N+](=O)[O-])c1 (stereo not drawn)	-12%	?	3.5µM*	3%	-1%	0%
CO[C@@]1(NC(=O)CSC[C@@H](N)C(=O)O)C(=O)N2C(C(=O)O)=C(CSc3nnnn3C)CS[C@@H]21	/	/	/	-2%	-9%	/
CC(CCC(C)[n+]1cccc(C#N)c1)[n+]1cccc(C#N)c1 (stereo not drawn)	/	20%	3%	-8%	-23%	/
CC(C)CCNC(=O)c1nn(C)c2c1CSc1ccccc1-2	/	-14%	-26%	?	18µM*	/
CCOCCn1c(CN2CCC(Cc3ccccc3)CC2)nc2c1c(=O)n(C)c(=O)n2C	0%	0%	-2%	18µM*	11µM*	13%
O=C(Cc1cccs1)Nc1nc(-c2cccnc2)cs1	4%	3%	-12%	16µM*	8.2µM*	1%
CSc1ccc(C(=O)/C=C/c2ccc(N)cc2)cc1	?	?	-31%	-36%	?	?
SMILES	HT1080-NT tox	TGFb SMAD3 inh	HepG2 tox	DT40 TDP1 CPT	DT40 TDP1 no CPT	HT1080 IDH1KD tx
COC(=O)c1ccc(NC(=O)N2CCC(CN3CCc4ccccc4C3)CC2)cc1	/	9%	-28%	?	-27%	/
O=[N+]([O-])c1ccc(C[n+]2cccc(O)c2)cc1	13%	7%	-2%	5%	2%	13%
CCOc1ccc(CC2NCCc3cc(OCC)c(OCC)cc32)cc1OCC (stereo not drawn)	-18%	?	-110%	3.7µM*	4.1µM*	-8%
COCCN(CC(=O)NC1CCCCC1)C(=O)/C=C/C(=O)c1ccc(OC)cc1O	23µM*	?	13µM*	2.1µM*	2.3µM*	?
Cn1c(=O)c2c(ncn2CC(=O)N2CCN(c3ccc(F)cc3)CC2)n(C)c1=O	5%	0%	8%	?	?	10%
CCN1CCN(c2nc(-c3ccccc3Cl)nc3ccccc23)CC1	-4%	16%	-11%	-20%	?	0%
COc1ccc(C(=O)/C=C/C(=O)N(Cc2ccc3c(c2)OCO3)C(C(=O)NC2CCCCC2)c2ccncc2)c(O)c1 (stereo not drawn)	-10%	?	0%	?	23µM*	?
CCN(C(=O)COC(=O)CCOc1ccc(C(C)(C)C)cc1)c1c(N)n(Cc2ccccc2)c(=O)[nH]c1=O	5%	-1%	-9%	12µM*	3.7µM*	3%
Cc1cc(C(=O)CCl)c(C)n1CCc1ccc(Cl)cc1	15µM*	?	18µM*	-99%	3.7µM*	8.2µM*
Cc1cc2ccccc2n1CCNC(=O)C1CCCC1	16%	5%	2%	-3%	?	14%
CCN(C(=O)COC(=O)c1cc([N+](=O)[O-])ccc1N1CCOCC1)c1ccccc1	1%	-5%	-2%	?	15µM*	?
CCCCOc1ccc(CC(=O)N(C)OC)cc1	/	26%	4%	-4%	-29%	/
COCCn1nnnc1C(C(C)C)N(Cc1cccnc1)Cc1ccccc1Cl (stereo not drawn)	-10%	0%	-21%	?	23µM*	-13%
O=C(Nc1ccc(Oc2c(F)c(F)c(F)c(F)c2F)cc1)OC1CCN2Cc3ccccc3N=C12 (stereo not drawn)	?	10µM*	10µM*	5.2µM*	2.3µM*	?
CCCCC(=O)N1C/C=C\C(c2ccc(OC)cc2)N(Cc2ccc(F)cc2)C(=O)C1C (stereo not drawn)	/	?	-20%	/	/	/
CCCCCCCCN1C(=O)[C@H](CC(=O)NCC2CCCCC2)C[C@@]2(C(=O)OC)CC(C)(C)CC=C12	-16%	/	/	?	13µM*	0%

Bioassay records as filed in PubChem BioAssay.
